According to PubChem BioAssay:
Results filed as inconclusive are left out. The source made the active and inactive calls.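 How the source made its calls, unless noted: active means percent response above 42, roughly 3 SD of non-fluorescent test compounds; inactive means the rest.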

How the values were obtained:
[1] = yeast TOR pathway RPL19A-GFP modulators, primary screen, cell-based, S. cerevisiae, multiplex flow cytometry (AID 1862; in the data active means percent of DMSO control GFP below about 86%;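 further: lower values mimic rapamycin by blocking the RPL19A rise seen in DMSO cells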); conditions: S. cerevisiae RPL19A-GFP strain, flow cytometry fluorescence, 3 h; at 10 µM; stronger effect = lower value
[2] = modulators of MEP2-GFP levels in yeast, primary screen, S. cerevisiae, multiplex flow cytometry (AID 1867;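 active means GFP response, as percent of the DMSO control, above the screen-wide mean plus 3 SD, about 139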;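 further: median GFP channel fluorescence of barcode-gated MEP2-GFP cells measured by flow cytometry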); conditions: S. cerevisiae MEP2-GFP strain, 3 h, at 10 µM, stronger effect = higher value, 100% means same as DMSO wells
[3] = modulators of CIT2-GFP expression in yeast, primary screen, S. cerevisiae, GFP fusion, multiplex flow cytometry (AID 1870;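 active means percent response above a set limit, the screen-wide mean plus 3 SD, cut at about 130% in these data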;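 further: barcoded CIT2-GFP strain pooled with four other GFP strains with rapamycin as positive control; median GFP fluorescence per well over plate mean of DMSO wells so 100% = DMSO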); conditions: 3 h, at 10 µM, stronger effect = higher value
[4] = modulators of LAP4-GFP expression in yeast, primary screen, S. cerevisiae, multiplex flow cytometry (AID 1873;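 active means GFP signal, as percent of the solvent control, above the screen mean plus 3 SD, about 149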); conditions: 3 h, at 10 µM, stronger effect = higher value
[5] = modulators of AGP1-GFP expression in yeast TOR pathway, primary screen, cell-based, multiplex flow cytometry, S. cerevisiae (AID 1887;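 active means GFP signal above the screen-wide mean plus 3 SD, that is over about 124.5% of the solvent control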;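 further: AGP1-GFP fusion strain of S. cerevisiae within a five-strain barcoded multiplex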); conditions: 3 h, at 10 µM, stronger effect = higher value
[6] = inhibitors of CD8+ T cell-vesicle binding, pilot screen, LFA-1/ICAM-1 modulator project, MLPCN validation set, flow cytometry (AID 2523;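 active means response below a set limit, under 55% cells CD8-positive and vesicle-bound, and CD8 cells' 90th-percentile brightness under 279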;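 on vesicle binding response: mean PE anti-B7-1 fluorescence of CD8+ cells relative to row control; 100% = QL9-loaded vesicles with DMSO vehicle in the same plate row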); conditions: 2C mouse CD8+ T cells, at 7 µM, stronger effect = lower value; double positive events: measured here: CD8+/vesicle+ event percentage
[7] = biological target: Integrin beta-1 (Homo sapiens) + Integrin alpha-4 (Homo sapiens) (UniProt P13612+P05556); experiment: inhibition of HUTS-21 binding to VLA-4, pilot screen, VLA-4 allosteric modulator project, U937 cells, HUTS-21 mAb, flow cytometry, validation set (AID 2674;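 active means inhibition above 50%, about 3 SD of the validation set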;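 further: antibody binding induced by the VLA-4 ligand LDV present at three times its Kd; 0% = LDV ligand with antibody and no compound and 100% = antibody without LDV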); conditions: HUTS-21 LIBS mAb binding, at 6.7 µM, stronger effect = higher value, binding induced by LDV ligand
Chain of Integrin beta-1 (Homo sapiens) + Integrin alpha-4 (Homo sapiens) (P05556 whole entry, looked up): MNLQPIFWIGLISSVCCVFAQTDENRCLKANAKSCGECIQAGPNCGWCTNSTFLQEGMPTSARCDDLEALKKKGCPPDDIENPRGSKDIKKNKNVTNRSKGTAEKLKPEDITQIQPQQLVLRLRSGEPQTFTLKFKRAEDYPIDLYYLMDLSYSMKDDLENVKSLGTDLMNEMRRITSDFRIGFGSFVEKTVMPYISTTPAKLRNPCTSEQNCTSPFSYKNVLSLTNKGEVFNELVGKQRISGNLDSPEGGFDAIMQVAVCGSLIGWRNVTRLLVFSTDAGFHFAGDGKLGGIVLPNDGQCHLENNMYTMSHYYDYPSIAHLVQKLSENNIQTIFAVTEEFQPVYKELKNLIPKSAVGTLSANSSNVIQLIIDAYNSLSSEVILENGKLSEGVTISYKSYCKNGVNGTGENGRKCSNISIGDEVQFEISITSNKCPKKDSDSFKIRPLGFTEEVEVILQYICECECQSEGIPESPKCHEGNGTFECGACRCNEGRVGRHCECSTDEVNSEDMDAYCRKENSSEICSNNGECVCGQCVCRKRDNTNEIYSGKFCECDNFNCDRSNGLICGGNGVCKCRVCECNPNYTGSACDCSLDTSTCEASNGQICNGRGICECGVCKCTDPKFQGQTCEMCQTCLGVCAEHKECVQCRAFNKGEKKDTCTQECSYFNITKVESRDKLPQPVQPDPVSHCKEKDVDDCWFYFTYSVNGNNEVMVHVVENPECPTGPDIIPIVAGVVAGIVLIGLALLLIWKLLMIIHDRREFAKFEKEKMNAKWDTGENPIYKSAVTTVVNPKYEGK
Chain of Integrin beta-1 (Homo sapiens) + Integrin alpha-4 (Homo sapiens) (P13612 whole entry, looked up): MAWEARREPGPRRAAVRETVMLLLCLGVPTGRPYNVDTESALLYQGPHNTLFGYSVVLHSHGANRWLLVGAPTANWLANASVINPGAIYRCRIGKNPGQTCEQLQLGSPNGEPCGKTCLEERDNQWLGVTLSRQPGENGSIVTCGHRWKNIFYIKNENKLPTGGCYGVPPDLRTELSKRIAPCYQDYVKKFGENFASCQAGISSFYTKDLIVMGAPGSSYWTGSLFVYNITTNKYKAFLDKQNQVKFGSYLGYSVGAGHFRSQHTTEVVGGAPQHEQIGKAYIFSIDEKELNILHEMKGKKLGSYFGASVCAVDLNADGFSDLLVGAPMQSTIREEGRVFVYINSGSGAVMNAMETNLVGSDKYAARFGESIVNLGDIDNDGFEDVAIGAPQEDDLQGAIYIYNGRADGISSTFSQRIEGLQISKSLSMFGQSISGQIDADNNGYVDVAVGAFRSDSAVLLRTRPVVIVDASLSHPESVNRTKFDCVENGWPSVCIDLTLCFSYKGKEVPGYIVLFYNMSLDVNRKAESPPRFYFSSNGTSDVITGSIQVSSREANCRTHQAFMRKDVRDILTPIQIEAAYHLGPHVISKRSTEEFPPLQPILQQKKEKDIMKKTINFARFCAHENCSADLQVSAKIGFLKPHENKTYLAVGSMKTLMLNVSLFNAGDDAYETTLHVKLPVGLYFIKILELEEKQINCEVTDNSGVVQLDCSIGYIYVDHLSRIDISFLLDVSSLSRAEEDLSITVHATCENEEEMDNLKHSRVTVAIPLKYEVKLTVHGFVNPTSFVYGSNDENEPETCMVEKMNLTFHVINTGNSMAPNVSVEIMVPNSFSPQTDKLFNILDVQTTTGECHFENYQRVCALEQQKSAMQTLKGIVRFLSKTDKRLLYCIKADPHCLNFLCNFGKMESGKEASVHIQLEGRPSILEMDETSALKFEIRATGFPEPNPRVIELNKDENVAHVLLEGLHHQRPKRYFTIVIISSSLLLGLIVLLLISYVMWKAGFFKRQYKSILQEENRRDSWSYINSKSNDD

[8] = superoxide lowering in aged yeast cells, pilot screen, validation compound set (AID 2706;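 active means superoxide response below 65% of plate, a cut near 3 SD across the whole screen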;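 further: yeast exposed to compound for one week at 30 degrees C before staining; 100% = mean of all compound wells on the same plate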); conditions: S. cerevisiae aging, superoxide DHE fluorescence; at 10 µM; stronger effect = lower value
[9] = biological target: Beta-adrenergic receptor kinase 1 (Homo sapiens) (UniProt P25098); experiment: GRK2 binders displacing RNA aptamer, biochemical, validation, human GRK2, bead flow cytometry (AID 488806;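 active means aptamer binding inhibition above 30%, about 3 SD of noise from non-fluorescent compounds; inactive means inhibition at or below 30%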); conditions: bead-bound GRK2, FAM-aptamer displacement, at 10 µM, stronger effect = higher value
Chain of Beta-adrenergic receptor kinase 1 (Homo sapiens) (P25098 whole entry, looked up): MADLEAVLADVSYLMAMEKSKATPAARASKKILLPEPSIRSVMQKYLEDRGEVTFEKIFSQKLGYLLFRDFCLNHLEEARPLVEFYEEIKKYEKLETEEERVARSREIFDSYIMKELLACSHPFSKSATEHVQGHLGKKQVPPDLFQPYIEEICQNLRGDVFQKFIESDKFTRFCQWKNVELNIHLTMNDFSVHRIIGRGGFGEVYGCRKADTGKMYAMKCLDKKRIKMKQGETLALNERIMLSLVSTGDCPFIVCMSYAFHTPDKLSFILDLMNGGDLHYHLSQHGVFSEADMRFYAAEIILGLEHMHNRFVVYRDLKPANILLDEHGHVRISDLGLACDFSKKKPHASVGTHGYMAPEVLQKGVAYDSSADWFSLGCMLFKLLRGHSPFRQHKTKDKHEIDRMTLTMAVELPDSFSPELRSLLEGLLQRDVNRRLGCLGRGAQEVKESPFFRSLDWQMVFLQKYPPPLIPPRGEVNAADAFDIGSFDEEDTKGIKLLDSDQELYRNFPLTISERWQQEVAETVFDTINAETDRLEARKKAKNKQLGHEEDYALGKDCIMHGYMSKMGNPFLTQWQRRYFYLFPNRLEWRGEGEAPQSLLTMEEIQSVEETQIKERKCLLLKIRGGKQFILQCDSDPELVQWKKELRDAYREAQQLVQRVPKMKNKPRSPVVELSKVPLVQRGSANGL

[10] = biological target: Beta-2 adrenergic receptor (Homo sapiens) (UniProt P07550); experiment: beta2AR agonists driving receptor internalization, pilot screen, cell-based, FAP fluorogen, flow cytometry, validation set (AID 504459); conditions: Am2.2-beta2AR cells, FAP surface receptor flow cytometry; at 10 µM; stronger effect = higher value;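 further: agonist-driven loss of surface beta2AR via internalization measured by FAP dye flow cytometry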
Chain of Beta-2 adrenergic receptor (Homo sapiens) (P07550 whole entry, looked up): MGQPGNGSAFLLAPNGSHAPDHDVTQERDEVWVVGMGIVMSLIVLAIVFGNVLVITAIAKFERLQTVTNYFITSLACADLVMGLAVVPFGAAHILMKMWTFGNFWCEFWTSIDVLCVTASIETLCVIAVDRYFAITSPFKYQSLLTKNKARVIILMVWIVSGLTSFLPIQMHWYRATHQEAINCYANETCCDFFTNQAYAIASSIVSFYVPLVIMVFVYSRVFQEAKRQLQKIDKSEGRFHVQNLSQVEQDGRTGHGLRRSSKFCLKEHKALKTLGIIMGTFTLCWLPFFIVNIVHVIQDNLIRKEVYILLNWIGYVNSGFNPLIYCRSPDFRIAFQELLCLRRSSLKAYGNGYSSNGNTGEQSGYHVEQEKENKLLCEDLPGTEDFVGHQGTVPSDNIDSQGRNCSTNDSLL

[11] = biological target: AP-2 complex subunit beta (Homo sapiens) (UniProt P63010); experiment: inhibitors of arrestin peptide binding to AP2, pilot screen, biochemical, validation set, GST-AP2 beads, flow cytometry (AID 504541;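 active means inhibition above 54%, about 3 SD of non-fluorescent compounds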;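 further: AP2 carries R879A mutation and is captured from E. coli lysate; bead-bound FITC arrestin peptide fluorescence measuring arrestin peptide binding to AP2; 0% = DMSO wells and 100% = excess unlabeled arrestin peptide control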); conditions: FITC arrestin peptide, at 10 µM, stronger effect = higher value, AP2 beta2 appendage fragment, R879A mutant
Chain of AP-2 complex subunit beta (Homo sapiens) (P63010 whole entry, looked up, the tested form may be a part, one chain of several): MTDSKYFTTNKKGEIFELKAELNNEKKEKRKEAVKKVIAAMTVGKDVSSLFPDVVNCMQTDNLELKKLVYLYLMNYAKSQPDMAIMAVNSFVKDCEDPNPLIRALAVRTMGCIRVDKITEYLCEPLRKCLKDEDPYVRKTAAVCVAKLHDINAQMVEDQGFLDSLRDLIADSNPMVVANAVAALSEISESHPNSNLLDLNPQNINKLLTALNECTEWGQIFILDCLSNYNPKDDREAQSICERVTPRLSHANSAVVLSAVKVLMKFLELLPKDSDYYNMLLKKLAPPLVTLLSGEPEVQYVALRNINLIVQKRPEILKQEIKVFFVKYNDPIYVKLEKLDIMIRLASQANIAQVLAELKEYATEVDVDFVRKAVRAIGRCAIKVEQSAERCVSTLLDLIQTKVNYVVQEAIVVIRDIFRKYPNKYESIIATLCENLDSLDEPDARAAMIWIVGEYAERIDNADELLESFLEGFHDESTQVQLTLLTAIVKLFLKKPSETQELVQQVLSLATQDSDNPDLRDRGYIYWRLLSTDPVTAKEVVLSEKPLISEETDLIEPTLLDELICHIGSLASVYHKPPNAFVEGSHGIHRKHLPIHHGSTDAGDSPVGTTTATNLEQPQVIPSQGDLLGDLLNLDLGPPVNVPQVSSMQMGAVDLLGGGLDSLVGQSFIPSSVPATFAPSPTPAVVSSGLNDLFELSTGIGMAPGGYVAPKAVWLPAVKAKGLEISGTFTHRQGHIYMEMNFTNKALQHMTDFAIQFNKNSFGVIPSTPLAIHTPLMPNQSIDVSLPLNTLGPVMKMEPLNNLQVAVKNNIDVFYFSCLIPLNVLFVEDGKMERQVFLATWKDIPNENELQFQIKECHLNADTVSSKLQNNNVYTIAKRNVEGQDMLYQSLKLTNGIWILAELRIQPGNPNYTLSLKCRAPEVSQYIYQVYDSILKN

[12] = yeast V-ATPase proton transport modulators, S. cerevisiae, pHLuorin, HTS validation (AID 504600; in the data active means response above about 15%;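 further: plate controls were DMSO for no effect and reference compound for full effect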); conditions: S. cerevisiae pHLuorin cytosolic pH, at 10 µM, stronger effect = higher value
[13] = test system: anti-desmoglein-3 scFv antibody binding to human DSG3; experiment: inhibitors of anti-DSG3 scFv binding to DSG3, pilot screen, biochemical, validation compound set, bead-based, flow cytometry (AID 588368;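 active means binding below the plate cutoff, the plate median minus 3 SD, with a reading above zero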;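 further: signal is the median channel fluorescence of bead-bound GFP antibody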); conditions: Protein G beads, DSG3-Fc, scFv-GFP binding, at 10 µM, stronger effect = lower value
[14] = inhibitors of fungal efflux pumps CDR1, CDR2, MDR1, pilot screen, validation compound set, multiplex, phenotypic (AID 588506;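 active means efflux inhibition above 0.42, the validation set average plus 4 SD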;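 further: Nile Red retained in cells so higher fluorescence means more efflux inhibition; 0 = negative control wells and 1 = enniatin B 25 µM full block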); conditions: S. cerevisiae pump-expressing triplex, Nile Red efflux flow cytometry; at 10 µM; stronger effect = higher value; the pumps come from Candida albicans
[15] = biological target: ATP-binding cassette sub-family B member 6 (Homo sapiens) (UniProt Q9NP58); experiment: ABCB6 transporter inhibitors, pilot screen, K562-ABCB6 cells, flow cytometry, validation set (AID 588550;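 active means inhibition above the screen-wide mean plus 3 SD, about 51%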;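 further: 0% = DMSO wells and 100% = benzethonium chloride 70 µM positive control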); conditions: K562-ABCB6 porphyrin accumulation, 1 h, at 10 µM, stronger effect = higher value
Chain of ATP-binding cassette sub-family B member 6 (Homo sapiens) (Q9NP58 whole entry, looked up): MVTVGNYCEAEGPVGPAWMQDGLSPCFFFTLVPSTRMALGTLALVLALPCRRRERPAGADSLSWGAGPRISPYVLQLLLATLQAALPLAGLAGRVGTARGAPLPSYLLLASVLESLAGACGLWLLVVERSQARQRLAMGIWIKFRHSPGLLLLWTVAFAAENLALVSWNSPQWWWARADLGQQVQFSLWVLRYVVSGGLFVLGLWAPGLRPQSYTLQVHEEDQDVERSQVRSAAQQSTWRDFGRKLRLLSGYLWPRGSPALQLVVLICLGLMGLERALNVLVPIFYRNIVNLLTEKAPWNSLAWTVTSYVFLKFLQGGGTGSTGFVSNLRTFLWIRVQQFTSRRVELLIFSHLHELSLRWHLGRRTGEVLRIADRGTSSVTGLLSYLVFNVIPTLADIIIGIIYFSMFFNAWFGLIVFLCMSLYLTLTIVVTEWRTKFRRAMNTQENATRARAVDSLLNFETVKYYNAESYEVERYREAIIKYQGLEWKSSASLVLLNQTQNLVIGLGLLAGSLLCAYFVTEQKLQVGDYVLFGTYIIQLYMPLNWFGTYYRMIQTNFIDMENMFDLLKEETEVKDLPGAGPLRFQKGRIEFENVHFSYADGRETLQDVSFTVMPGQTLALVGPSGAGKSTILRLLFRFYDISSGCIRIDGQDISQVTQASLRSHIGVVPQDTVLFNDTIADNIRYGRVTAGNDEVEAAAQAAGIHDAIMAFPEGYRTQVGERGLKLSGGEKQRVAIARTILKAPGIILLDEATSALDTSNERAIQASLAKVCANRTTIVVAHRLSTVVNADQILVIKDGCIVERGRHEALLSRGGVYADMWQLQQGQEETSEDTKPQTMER

[16] = promoters of myeloid differentiation in arrested cells, primary screen, cell-based, GFP/MAC1 double positive, flow cytometry, validation set (AID 588685;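 active means differentiation response of at least 50%, scaled between solvent and reference control, from cells with both markers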;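 further: compound exposure lasts four days before antibody staining and flow analysis; 0% = DMSO wells and 100% = 5 µM fulvestrant positive control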); conditions: ER-HoxA9 marrow cells, stronger effect = higher value, normalized: vehicle 0, fulvestrant 100

SMILES	percent of DMSO control GFP [1]	GFP response vs DMSO [2]	percent response of DMSO control [3]	GFP response vs DMSO [4]	GFP response, % of DMSO [5]	double positive events [6] [%]	vesicle binding response [6]	inhibition [7]	superoxide response (% of plate) [8]	aptamer binding inhibition [9]	response [10]	inhibition [11]	response [12]	binding (% of control) [13]	efflux inhibition (fraction of control) [14]	inhibition [15]	differentiation response [16]
CC(C)C(CCN1C(=O)CCC1=O)C1CCOC(C)(C)C1 (stereo not drawn)	103% (inactive)	104% (inactive)	100% (inactive)	95.8% (inactive)	101% (inactive)	62.8	130% (inactive)	3.98% (inactive)	103% (inactive)	11% (inactive)	-1.22% (inactive)	-12.4% (inactive)	-0.12% (inactive)	98.8% (inactive)	0.42 (inactive)	10% (inactive)	4.97% (inactive)
Cc1coc2cc3oc(=O)c(CCC(=O)O)c(C)c3cc12	95.4% (inactive)	101% (inactive)	92% (inactive)	147% (inactive)	86.8% (inactive)	58.9	223% (inactive)	-11.3% (inactive)	109% (inactive)	1% (inactive)	-0.85% (inactive)	20.5% (inactive)	-3.3% (inactive)	106% (inactive)	-0.17 (inactive)	6% (inactive)	-2.4% (inactive)
CC1(C)CC(c2csc(N)n2)CCO1 (stereo not drawn)	103% (inactive)	106% (inactive)	106% (inactive)	86.8% (inactive)	101% (inactive)	65.9	915% (inactive)	1.62% (inactive)	101% (inactive)	3% (inactive)	-0.12% (inactive)	8.95% (inactive)	-0.04% (inactive)	93.3% (inactive)	-0.14 (inactive)	-3% (inactive)	-4.64% (inactive)
CC(NC(=O)OCc1ccccc1)C(=O)N1CC(O)CC1C(=O)O (stereo not drawn)	103% (inactive)	112% (inactive)	90.1% (inactive)	105% (inactive)	103% (inactive)	62.9	182% (inactive)	6.4% (inactive)	97.5% (inactive)	3% (inactive)	9.77% (inactive)	31.1% (inactive)	-4.2% (inactive)	99.5% (inactive)	0.8 (active)	4% (inactive)	29.6% (inactive)
Cc1nc2c(c3c1[nH]c1ccccc13)C(=O)CC(C)(C)C2	99.1% (inactive)	114% (inactive)	86.3% (inactive)	114% (inactive)	102% (inactive)	59.1	186% (inactive)	6.4% (inactive)	99.2% (inactive)	3% (inactive)	31.6% (inactive)	6.18% (inactive)	-1.94% (inactive)	98.9% (inactive)	0.3 (inactive)	1% (inactive)	-5.6% (inactive)
COc1ccccc1NC(=O)C12CCC(C)(C(=O)C1)C2(C)C (stereo not drawn)	99.3% (inactive)	105% (inactive)	102% (inactive)	124% (inactive)	109% (inactive)	63.5	173% (inactive)	-2.82% (inactive)	121% (inactive)	5% (inactive)	-14.9% (inactive)	15.9% (inactive)	-0.35% (inactive)	102% (inactive)	0 (inactive)	1% (inactive)	-4% (inactive)
CC(=O)[C@H]1[C@H](C#N)C[C@H]2[C@@H]3CC=C4C[C@@H](O)CC[C@]4(C)[C@H]3CC[C@@]21C	92% (inactive)	125% (inactive)	104% (inactive)	85.8% (inactive)	88% (inactive)	62.5	112% (inactive)	19.1% (inactive)	104% (inactive)	11% (inactive)	2.41% (inactive)	-10% (inactive)	0% (inactive)	103% (inactive)	-0.28 (inactive)	6% (inactive)	-3.28% (inactive)
CC(C)(C)C(=O)NCCCNc1ccc([N+](=O)[O-])cc1	103% (inactive)	123% (inactive)	93.9% (inactive)	95.2% (inactive)	104% (inactive)	67.3	295% (inactive)	5.49% (inactive)	86% (inactive)	-1% (inactive)	-6.07% (inactive)	22% (inactive)	1.78% (inactive)	110% (inactive)	-0.06 (inactive)	15% (inactive)	12.3% (inactive)
CC(C)CCC1(CCNC(C)c2cccs2)CCOC(C)(C)C1 (stereo not drawn)	102% (inactive)	108% (inactive)	97.8% (inactive)	93.3% (inactive)	101% (inactive)	58.8	1220% (inactive)	-6.68% (inactive)	96.5% (inactive)	0% (inactive)	8.29% (inactive)	1.09% (inactive)	-1.06% (inactive)	98.5% (inactive)	-0.17 (inactive)	2% (inactive)	1.22% (inactive)
